Assay outcomes as filed in PubChem.
Wnt bcat act: activates Wnt/beta-catenin signaling in a reporter cell assay; hit rate 1.2% among 300,000; activator, plate reader; activation, % at 9.35 µM; in the data active = activation above about 30%, passing the limit was not always enough; inconclusive = no clear call, values can overlap the other calls
MITF TRPM1 HTS: activators of MITF-driven TRPM1 promoter activity in SK-MEL-5 cells. SK-MEL-5 TRPM1-promoter luciferase, 24 h; % of positive control, neutral wells = 0. activation, % at 12.5 µM. hit rate 0.75% among 300,000. AID 588334;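 active = mean activation of at least 80% with every replicate also reaching 80%; inconclusive = mean reaches 80% but some replicate falls short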
Rtt109 HAT inh: C. albicans Rtt109 histone acetyltransferase inhibition; hit rate 0.16% among 330,000; Q5AAJ8; purified Rtt109/Vps75, ThioGlo CoA-SH fluorescence, 4 h; AID 540336; inhibition, % at 34.9 µM;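 active = inhibition of at least 50% in every replicate; inconclusive = best replicate reaches 50% inhibition but some replicates fall short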
Target sequence (Q5AAJ8 whole entry, looked up): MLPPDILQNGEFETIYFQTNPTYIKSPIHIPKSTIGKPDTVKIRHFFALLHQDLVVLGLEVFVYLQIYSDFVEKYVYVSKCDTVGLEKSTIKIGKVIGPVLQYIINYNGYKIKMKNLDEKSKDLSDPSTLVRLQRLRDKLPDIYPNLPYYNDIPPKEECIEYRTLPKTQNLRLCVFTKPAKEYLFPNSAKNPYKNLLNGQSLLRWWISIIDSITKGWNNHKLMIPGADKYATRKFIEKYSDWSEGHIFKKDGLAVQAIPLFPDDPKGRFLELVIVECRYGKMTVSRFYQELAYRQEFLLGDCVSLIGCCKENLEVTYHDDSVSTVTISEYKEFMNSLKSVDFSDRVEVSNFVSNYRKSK
C2C12 statin: suppression of simvastatin myotoxicity. C2C12 myotubes + simvastatin, ATP luminescence, 48 h; scaled: DMSO 0, geranylgeraniol control 100. rescue of ATP level, % at 7.49 µM. hit rate 0.78% among 330,000. AID 602340;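 active = mean ATP rescue above about 67%, or every replicate alone reaching that limit, limit read from the data, passing the limit was not always enough; inconclusive = no clear call, values can overlap the other calls; inactive = mean under the limit and some replicate under it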;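 also: myotubes were challenged with 10 µM simvastatin during compound exposure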
esBAF inh: inhibitors of esBAF chromatin remodeling in mouse ES cells; Bmi1-luciferase knock-in reporter, 24 h; 100% = twice the neutral-well signal; reporter increase, % at 12.5 µM; hit rate 2% among 350,000; in the data active = activation above about 40%; inconclusive = no clear call, values can overlap the other calls;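 also: a rise in the Bmi1 reporter signal indicates esBAF inhibition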
Of the large screens only hits and unclear results are named; the others gave an inactive call. Most compounds without a hit are left out; they make up all but 3.1% or so of the library.

Cc1ccc(/C(=N/Nc2ncnc3ccccc23)C(=O)O)cc1	Wnt bcat act 44.4, esBAF inh 51.5
Cc1csc2nc(CSc3nc4ccccc4o3)c(Br)n12	MITF TRPM1 HTS 91 (no result: Wnt bcat act, C2C12 statin, esBAF inh)
CC1=CC(=C2C(=O)c3ccccc3C2=O)C=C(C)N1Cc1ccco1	Wnt bcat act 51 (no result: C2C12 statin, esBAF inh)
Nc1ccc2nc(-c3ccc(Cl)cc3)[nH]c2c1	none
C[C@@H](NC(=O)C[C@H]1C=C[C@@H](NC(=O)Cc2ccccn2)[C@@H](CO)O1)c1ccccc1	none (no result: Wnt bcat act, MITF TRPM1 HTS, Rtt109 HAT inh)
CO[C@@H]1CN(C)C(=O)c2cc(NS(C)(=O)=O)ccc2OC[C@H](C)N(Cc2cccnc2)C[C@H]1C	none (no result: Wnt bcat act, MITF TRPM1 HTS, Rtt109 HAT inh)
Cc1noc(C)c1NC(=O)N(C)C[C@H]1OCCCC[C@H](C)Oc2ccc(NC(=O)Nc3cccc4ccccc34)cc2C(=O)N([C@H](C)CO)C[C@@H]1C	none (no result: Wnt bcat act, MITF TRPM1 HTS, Rtt109 HAT inh, C2C12 statin)
COCCCNc1nc2c([nH]1)c(=O)[nH]c(=O)n2C	C2C12 statin 133
COc1cccc(COc2ccc3c(C)cc(=O)oc3c2)c1	Wnt bcat act 46, MITF TRPM1 HTS 114, esBAF inh 51
O=C(NCC1CCCO1)c1ccc2c3n(nc2c1)-c1ccccc1CO3 (stereo not given)	Wnt bcat act inconclusive, MITF TRPM1 HTS inconclusive, esBAF inh 70
C[C@H]1CN([C@@H](C)CO)C(=O)c2cc(C#CCN(C)C)cnc2O[C@H]1CN(C)Cc1cccc(C(=O)O)c1	none (no result: Wnt bcat act, MITF TRPM1 HTS, Rtt109 HAT inh)
COc1ccc(C2CC(=O)C(C=NCCO)=C(O)C2)cc1 (stereo not given)	Rtt109 HAT inh 54.2
Cc1ccc(NCc2nc3ccccc3n2C)cc1C	esBAF inh 51 (no result: MITF TRPM1 HTS)
COc1cc(C#Cc2ccc3cc(CCO)oc(=O)c3c2)cc(OC)c1	Wnt bcat act 38, MITF TRPM1 HTS 144, esBAF inh 58
Cc1nc(-c2ccc(Cl)cc2)sc1C1(C)CC(c2cccc(Cl)c2)=NO1 (stereo not given)	none
Cc1cc(C(=O)Nc2ccc(S(=O)(=O)Nc3onc(C)c3C)cc2)c(C)o1	none
C[C@@H]1CN([C@H](C)CO)C(=O)Cc2cc(NS(=O)(=O)c3ccc(Cl)cc3)ccc2O[C@H]1CN(C)Cc1ccc(Cl)c(Cl)c1	C2C12 statin 91 (no result: Wnt bcat act, MITF TRPM1 HTS, Rtt109 HAT inh)
Cc1nc(SCc2ccc(C#N)cc2)n[nH]1	none (no result: MITF TRPM1 HTS)
Cc1cccc(-c2nnc3sc(-c4ccccc4)nn23)c1	MITF TRPM1 HTS inconclusive, esBAF inh 42
S=C(Nc1ccccc1)Nc1ccc2cn[nH]c2c1	Wnt bcat act 33
COCC(=O)N1C[C@H](C)[C@H](OC)CN(C)C(=O)c2ccc(NC(=O)Nc3cccc(F)c3)cc2OC[C@@H]1C	none (no result: Wnt bcat act, MITF TRPM1 HTS, Rtt109 HAT inh)
CC1=NN(c2ccccc2)C(=O)C1N=Nc1cccc(O)c1 (stereo not given)	esBAF inh 52 (no result: MITF TRPM1 HTS)
CCCCN1CC(O)=C(c2nc3ccccc3s2)C1=N	esBAF inh 58.3
Cc1ccc(/C=N/Nc2cccc3cccnc23)c(O)c1	none
CC1CCN(C(=O)c2cc3nc(-c4ccccc4)cc(-c4ccccc4)n3n2)CC1	C2C12 statin 83
COc1ccc2oc(=Nc3ccccc3)c(-c3nc4ccccc4[nH]3)cc2c1	Wnt bcat act 44 (no result: C2C12 statin, esBAF inh)
COC(=O)c1cccc(CN2C(=O)C(C)Sc3ccc(C(C)=O)cc32)c1 (stereo not given)	esBAF inh 46 (no result: MITF TRPM1 HTS, Rtt109 HAT inh)
COc1ccc(C#Cc2ccc([C@H]3[C@H]4CN(C(=O)c5ccncc5)CCCCN4[C@H]3CO)cc2)cc1	C2C12 statin 97.9 (no result: Wnt bcat act, MITF TRPM1 HTS, Rtt109 HAT inh)
CCCc1cc(=O)[nH]c(SCC(=O)Nc2cccc3ccccc23)n1	none
C[C@H]1CCCCO[C@H](CN(C)C(=O)Cc2ccccc2)[C@@H](C)CN([C@@H](C)CO)C(=O)c2cc(N(C)C)ccc2O1	none (no result: Wnt bcat act, MITF TRPM1 HTS, Rtt109 HAT inh)
CCCCCCCSc1ncnc2[nH]ncc12	esBAF inh 70
CO[C@@H]1CN(C)C(=O)c2ccc(NC(=O)c3ccccc3)cc2OC[C@H](C)NC[C@H]1C	none (no result: Wnt bcat act, MITF TRPM1 HTS, Rtt109 HAT inh)
COCCn1nnnc1CN(CCc1ccc(OC)c(OC)c1)Cc1cc2ccc(C)cc2[nH]c1=O	C2C12 statin 103.0 (no result: Wnt bcat act)
O=C1C(=Cc2ccccn2)CCc2ccccc21	Wnt bcat act inconclusive, esBAF inh 64 (no result: MITF TRPM1 HTS, Rtt109 HAT inh)
COc1ccc(C(=O)N2CC=C(c3ccccc3)CC2)cc1S(=O)(=O)N1CCOCC1	C2C12 statin 82.5 (no result: Wnt bcat act)
O=C(CCn1c(=O)oc2ccccc21)Nc1ccccc1	none (no result: MITF TRPM1 HTS)
Cc1c(C(=O)Nc2ccc(Oc3ccccc3)cc2)sc2nc3n(c(=O)c12)CCC3	none (no result: Wnt bcat act)
COc1ccc(S(=O)(=O)Nc2ccc3c(c2)C(=O)N([C@@H](C)CO)C[C@H](C)[C@H](CN(C)S(=O)(=O)c2ccc(F)cc2)OCCCC[C@H](C)O3)cc1	C2C12 statin 173.8 (no result: Wnt bcat act, MITF TRPM1 HTS, Rtt109 HAT inh)
COCc1cccc(-c2csc(C(O)c3cccc(OC)c3)n2)c1 (stereo not given)	none (no result: MITF TRPM1 HTS, Rtt109 HAT inh)
O=C(COC(=O)C1CC1)Nc1ccc2c(c1)OCO2	Wnt bcat act 46.6 (no result: C2C12 statin, esBAF inh)
CC(C)C#Cc1ccc2c(c1)O[C@@H](CN(C)C)[C@@H](C)CN([C@@H](C)CO)S2(=O)=O	none (no result: Wnt bcat act, MITF TRPM1 HTS, Rtt109 HAT inh)
Cc1ccc(Nc2nnc(SCC(=O)NCC3CCCO3)s2)cc1C (stereo not given)	esBAF inh 46.9
